# Screens from PubChem BioAssay.
# TRPML1 ag: agonists of human TRPML1 channel; Q9GZU1; TRPML1-expressing cells, Ca2+ dye fluorescence, FDSS; activation, % (concentration not given with the values); actives 0.12% (n = 410,000); AID 624414; in the data active means activation above about 50%; inconclusive means mostly about 30% to 49%; further: 0% is about no effect
# Target sequence (Q9GZU1 whole entry, looked up): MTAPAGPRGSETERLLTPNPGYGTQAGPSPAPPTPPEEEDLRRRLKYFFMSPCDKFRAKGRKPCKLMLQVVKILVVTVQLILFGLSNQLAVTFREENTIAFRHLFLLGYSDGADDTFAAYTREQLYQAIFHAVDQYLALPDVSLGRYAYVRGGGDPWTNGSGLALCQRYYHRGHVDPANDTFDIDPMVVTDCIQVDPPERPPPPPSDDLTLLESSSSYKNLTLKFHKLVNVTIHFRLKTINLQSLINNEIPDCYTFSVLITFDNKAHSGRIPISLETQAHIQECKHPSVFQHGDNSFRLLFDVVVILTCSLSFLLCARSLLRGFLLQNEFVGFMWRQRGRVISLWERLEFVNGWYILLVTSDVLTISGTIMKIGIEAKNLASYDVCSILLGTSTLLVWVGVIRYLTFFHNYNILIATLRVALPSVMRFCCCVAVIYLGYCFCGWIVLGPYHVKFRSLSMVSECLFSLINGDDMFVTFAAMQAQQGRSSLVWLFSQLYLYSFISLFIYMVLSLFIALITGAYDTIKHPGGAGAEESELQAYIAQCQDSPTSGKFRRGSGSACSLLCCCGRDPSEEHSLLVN
#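 Cells: TRPML1-DL, 1X Tet inducer, ~16 h at 37 degrees C/5% CO2. Dye: ABD Ca8 no-wash + quencher, 45-90 min RT. Read: 10 s baseline, compound add, 110 s agonist phase; 54-4 EC80 (4uM final), 110 s antagonist phase.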
# TRPML1 inh: human mucolipin-1 channel inhibition; Q9GZU1; actives 0.02% (n = 390,000); activity change, negative = inhibition, % (test concentration not listed); TRPML1-inducible cells, Ca2+ dye fluorescence, FDSS; stronger effect = lower value; inhibition of EC80 agonist-evoked calcium signal; AID 624415; in the data active means activity change below about -50%; inconclusive means between about -30% and that limit;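 further: stimulus is agonist 54-4 at its EC80 concentration; on the % scale 0 is the no-effect control and ±100 the full control effect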
#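 Calcium fluorescence in TRPML1-DL cells induced overnight with Tet: a 110 s read after compound pin addition, then a 110 s antagonist read after challenge with 54-4 at 4 uM final (EC80).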
# TRHR enhancer-1: allosteric enhancers of human TRH receptor; P34981; AID 493056; actives 0.66% (n = 360,000); TRHR cells, fluo-8 calcium fluorescence, EC20 TRH enhancement; enhancement, % at 2 µM; in the data active means enhancement above about 30%; further: 0% is about no effect
#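 Enhancer read-out: after compound pinning and an initial kinetic agonist-mode read, an EC20 of TRH (10 nM final) was injected and fluo-8 calcium signal (Ex 480/Em 530) followed at 1 s/cycle for 100 cycles in TRHR-expressing cells.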
# TRHR agonist-1: activates the human TRH receptor; TRHR cells, calcium flux fluo-8, FDSS agonist mode; actives 0.18% (n = 360,000); activation, % at 2 µM; P34981; in the data active means activation above about 30%; further: 0% is about no effect
#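 TRHR-expressing cells, plated overnight in medium with 10% serum, were loaded with fluo-8 calcium dye at room temperature. After a 10 s baseline, library compound was pin-added and calcium release was recorded kinetically (ex 480/em 530) as agonist response.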
# TRHR enhancer-2: human TRH receptor allosteric enhancement confirmation; shares compounds with TRHR enhancer-1; TRH receptor cell assay, enhancer confirmation qHTS; activity change, negative = inhibition, % at 46.1 µM; 970 tested, under 10 active;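 further: compound effect scored on response to added TRH at EC20 of 10 nM; 0% is about no effect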
# TRHR agonist-2: human TRH receptor agonism confirmation; shares compounds with TRHR enhancer-1; TRHR-expressing cells, agonist activation read-out; actives 8% (n = 970); Potency, µM (doses to about 46.1 µM), for the others: at the highest dose activation, most hits filed as activators; further: potency means the concentration at half of the fitted maximal effect; 0% is about no effect; nearly all actives have a fitted effect of over 75% in size
# * marks the source's active call; other numbers are inactive results; u = inconclusive; x = no result given. Shown are actives, neighbours in structure and some others; about 0.81% of the full set was active somewhere. Unless noted, the call rests on the fitted dose curve; in most records, active means well fitted curve in the direction sought with a large enough effect; inconclusive means small, poorly fitted or top-dose-only effect, or another doubt; inactive means no such curve, though single readings can be large; an effect the other way counts as inactive or inconclusive.
SMILES,TRPML1 ag,TRPML1 inh,TRHR enhancer-1,TRHR agonist-1,TRHR enhancer-2,TRHR agonist-2
COc1ccc(NC(=O)c2sc3nc(-c4ccc(OC)cc4)cc(C(F)(F)F)c3c2N)cc1,2,16,9,4,x,x
O=C(CN(Cc1ccccc1Cl)C(=O)c1csnn1)NCc1ccc2c(c1)OCO2,0,-15,51*,0,-11,4%
C=C1C=C(C(F)(F)F)n2ncc(C(=O)NCc3ccc(F)cc3)c2N1,-1,x,x,x,x,x
CCC(C(=O)NCc1cccnc1)c1ccccc1 (stereo not given),-1,40,42*,0,-2,-1%
COc1cc(/C=C2\SC(=S)N(NS(=O)(=O)c3ccccc3)C2=O)ccc1O,9,-16,-7,14,x,x
COc1ccc(CNC(=O)c2cc(C3CC3)nc3c2cnn3C(C)C)cc1,3,-9,43*,-1,-12,u
O=C(O)c1cccc(CSc2nc(-c3ccc(Cl)cc3)cc(C(F)(F)F)n2)c1,1,75,42*,0,-10,u
C=C1C=C(C(F)F)n2ncc(C(=O)NCc3ccc(OC)cc3)c2N1,-1,x,x,x,x,x
O=C(C[N+]12CCCc3cccc(c31)CCC2)c1ccccc1,0,x,x,x,x,x
N#C/C(=C(/O)c1ccccc1F)c1nc2cc(C(F)(F)F)ccc2s1,0,-6,41*,1,-1,-1%
Cc1nn(C)cc1S(=O)(=O)Nc1ncccn1,1,46,41*,2,0,6%
O=S(=O)(NC1CCCCC1N1CCN(c2ccccc2F)CC1)c1ccc(Cl)cc1 (stereo not given),0,17,-9,33*,-10,u
O=C1CC(Nc2ccc(N3CCOCC3)cc2)C(=O)N1c1cccc(C(F)(F)F)c1 (stereo not given),0,7,46*,-1,0,-1%
Nc1c(C(=O)c2ccc(Cl)cc2)sc2nsc(SCCN3CCOCC3)c12,11,16,-5,27,x,x
CC(=O)OC1COC(N2CCc3cc(Br)c([N+](=O)[O-])cc32)C(OC(C)=O)C1OC(C)=O (stereo not given),0,-3,0,0,x,x
COc1cc2nc(CC(O)c3nc4cc(OC)c(OC)cc4[nH]3)[nH]c2cc1OC (stereo not given),0,x,x,x,x,x
CC1Cc2cc(/C(O)=C3/C(=O)C(=O)N(CCN4CCOCC4)C3c3ccc(N(C)C)cc3)ccc2O1 (stereo not given),2,-8,42*,0,-3,2%
CNc1ccc(/C=C/c2ccccc2)cc1,-1,x,x,x,x,x
CN1CCN(C(=O)CSc2ccc(Cl)cc2)CC1,-1,1,43*,0,6,0%
CCN(CC)C(=O)C1CCN(c2ncnc3c2cnn3-c2ccc(C)cc2C)CC1,0,-2,44*,-1,-7,2%
O=S(=O)(Nc1ncnc2c1oc1ccccc12)c1ccc(Cl)s1,2,-10,51*,0,-8,5%
O=C(N/C(=C\c1ccc(Cl)cc1)C(=O)N1CCOCC1)c1ccco1,1,-14,-4,1,x,x
Cc1cccc(/N=C/c2nc(-c3ccccc3Br)oc2O)n1,2,-6,1,0,x,x
Cc1ccc2c(C)ccnc2c1,-1,x,x,x,x,x
Cc1c(NC(=O)CN2C(=O)NC(C)(c3ccccc3)C2=O)c(=O)n(-c2ccccc2)n1C (stereo not given),0,-8,48*,0,-2,0%
SMILES,TRPML1 ag,TRPML1 inh,TRHR enhancer-1,TRHR agonist-1,TRHR enhancer-2,TRHR agonist-2
O=C(Nc1cccc(Cl)c1)Nc1cccc(Cl)c1,2,16,-2,2,x,x
O=C(Cc1nc2ccccc2[nH]c1=O)c1ccccc1,12,11,1,31*,-4,u
COc1cc2c(NC3CCN(C)CC3)nc(N3CCCN(C)CC3)nc2cc1OCCCCN,0,x,x,x,x,x
Cn1nc(C(F)(F)F)c2cc(NC(=O)OCc3ccc(F)cc3)sc21,2,13,1,0,x,x
O=C(Nc1cccc(Cl)c1N1CCOCC1)c1ccc([N+](=O)[O-])o1,0,-21,48*,0,8,4%
Cc1nc(-c2ccc([S+](=O)([O-])N3CCN([S+](=O)([O-])c4c(F)cccc4F)CC3)s2)cs1,x,x,4,0,x,x
COC(=O)/C(C#N)=C1/C=Cc2ccccc2N1,0,-2,54*,0,-7,u
Cn1cc(S(=O)(=O)c2cccc(Cl)c2)c(=O)c2cc(F)c(N3CCN(c4ccccc4)CC3)cc21,2,-4,59*,-1,1,0%
COc1ccc(C)cc1NC(=O)NCCC1=CCCCC1,-1,-6,43*,-1,-1,2%
CC(C)(C)C(=O)CSc1n[nH]c(-c2ccccc2)n1,0,x,x,x,x,x
COc1ccccc1/C=C/c1ccnc2ccccc12,-1,x,x,x,x,x
CC1(c2ccc(Cl)cc2)NC(=O)N(CC(=O)NCCC2=CCCCC2)C1=O (stereo not given),1,-5,81*,0,0,1%
CCN(CC)c1ccc(/C=C/c2ccncc2)cc1,28,x,x,x,x,x
Cc1c(Nc2nc(-c3cccc([N+](=O)[O-])c3)cs2)c(=O)n(-c2ccccc2)n1C,2,13,48*,0,-1,1%
Oc1cccc2c(CC(O)c3c[nH]c4ccccc34)ccnc12 (stereo not given),0,x,x,x,x,x
O=c1c(S(=O)(=O)c2ccccc2)cn(Cc2ccc(F)cc2)c2cc(N3CCCC3)c(F)cc12,4,-20,77*,0,-8,-1%
COc1cc(/C=C/c2ccc3ccccc3n2)cc(OC)c1OC,-1,x,x,x,x,x
Cc1cc(-c2nn(-c3ccccc3F)cc2CNCCc2cnc[nH]2)c(C)s1,1,-9,51*,0,-2,1%
CC1=NN(c2ccccc2)C(=O)/C1=C/c1cccs1,0,-11,-10,28,-13,1%
Cc1cc(SC(C)C(=O)NCC(=O)Nc2ccc(F)c(F)c2F)nc2ccccc12 (stereo not given),0,-17,43*,0,u,2%
COc1ccc(NC(=O)c2ccccc2OCC(=O)Nc2ccc(Br)cc2)cc1,0,x,x,x,x,x
COc1ccc(C(=O)C[n+]2cc(Br)cc(Br)c2)cc1,0,x,x,x,x,x
Cc1ccc(NC(=O)CNC(=O)CN2C(=O)c3ccccc3C2=O)cc1,-1,x,x,x,x,x
Cn1c(=O)c2[nH]c(N3CCN(c4ccccn4)CC3)nc2n(C)c1=O,x,x,0,0,x,x
O=C(Nc1nc2n(n1)C(c1ccccc1)C=C(c1ccc(Cl)cc1)N2)c1ccco1 (stereo not given),8,16,-2,22,x,x
CC1CC(C)CN(C(=O)COC(=O)c2ccc(Cl)nc2)C1 (stereo not given),1,-20,45*,1,-1,1%
Cc1cc[n+](CCC2CCCCC2)cc1,0,x,x,x,x,x
